Assay outcomes deposited in PubChem by several laboratories.
A selection: hits, their analogues and other compounds. The true share with any hit is near 2.9%.
Shn3 inh set2 – reduction of Shn3 3'UTR firefly luciferase signal, primary screen, Schnurri-3 inhibitor project, cell-based, Clone20 osteoblasts, set 2. 360,000 tested, 0.52% active. AID 588674, 2011. Clone20 osteoblast Shn3 3'UTR firefly luciferase, 24 h. inhibition, % at 12.5 µM;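 active = mean inhibition of at least 75% with every replicate also reaching 75%; inconclusive = mean inhibition at least 75% but some replicate below; inactive = mean inhibition below 75%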;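 also: 0% = median of neutral control wells and 100% = pilot-screen positive control compound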
LMP1 NFkB inh – EBV LMP1-driven NF-kappaB luciferase reporter inhibitors, primary screen, cell-based, luminescence, single point | inhibition, % at 12.5 µM | 350,000 tested, 0.69% active | LMP1-induced NF-kappaB luciferase reporter cells; in the data active = inhibition above about 41%; inconclusive = no clear call, values can overlap the other calls;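 also: 0% = neutral control wells and 100% = reference inhibitor control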
CF NFkB inh – inhibitors of PAF-induced NF-kB signaling, primary screen, cell-based, GFP fluorescence, uHTS; 360,000 tested, 0.86% active; KKLEB NF-kB-GFP reporter, GFP fluorescence overnight; inhibition, % at 5 µM; AID 588850, 2011;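 active = at least 50% inhibition at 5 µM, scaled per plate between neutral and stimulator controls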;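 also: PAF is a Pseudomonas aeruginosa culture filtrate used as stimulus; plate controls were PAF-stimulated DMSO wells for no effect and unstimulated DMSO wells for full effect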
Peg3 prom inh-1 – Peg3 promoter-driven luciferase inhibitors, primary screen, cell-based, HeLa, luciferase luminescence; HeLa PEG-Prom luciferase reporter, overnight; inhibition, % at 20 µM; 360,000 tested, 1.7% active; AID 588405, 2011;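 active = inhibition of at least 50% at 20 µM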
KKLEB cytotox – cytotoxicity in KKLEB CF airway cells, primary screen, cytotoxicity control for CF NF-kB inhibitor project, cell-based, uHTS, fluorescence assay plates; KKLEB CF airway cells viability, ATPlite luminescence, overnight; active compounds read low; cells stimulated with P. aeruginosa culture filtrate; activity change (cytotoxicity), % at 5 µM; 360,000 tested, 0.36% active; AID 602141, 2011;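 active = corrected activity change at or below -50% at 5 µM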
HIF-2a inh – HIF-2a reporter inhibitors, primary screen, luminescence, 786-0 RCC cells; 786-0 RCC cells HIF-2a reporter, luciferase luminescence, overnight; AID 624352, 2012; 360,000 tested, 0.72% active; inhibition, % at 18.8 µM;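 active = inhibition of the luminescence signal of 40% or more relative to plate controls, in a single-dose primary screen at 18.75 µM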
Peg3 prom inh-2 – Peg3 promoter reporter inhibitors, retest, confirmation, cell-based, HeLa, luciferase reporter, single concentration | shares compounds with Peg3 prom inh-1 | HeLa PEG-Prom luciferase reporter, luminescence, overnight | inhibition, % at 20 µM | 1,300 tested, 84% active;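 active = at 20 µM dose, 40% or more inhibition averaged across four replicates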
Numbers without * were called inactive; ! = not active in a repeat.

How did N#Cc1ccc(-c2csc(NNC(=O)c3ccc(Br)cc3)n2)cc1 do in these assays?
Shn3 inh set2: 7.7; LMP1 NFkB inh: 54.8*; CF NFkB inh: 5.0; Peg3 prom inh-1: 27.9; KKLEB cytotox: 6.8; HIF-2a inh: 8.4

How did CCOC(=O)c1cc(C#N)c(SC)nc1C do in these assays?
Shn3 inh set2: -19.0; LMP1 NFkB inh: 4.6; CF NFkB inh: -3.4; Peg3 prom inh-1: 9.6; KKLEB cytotox: -0.8; HIF-2a inh: 11.5

Results for CN(c1cccnc1)c1ncnc2[nH]ncc12 ?
Shn3 inh set2: 6.3; LMP1 NFkB inh: 3.7; CF NFkB inh: 18.3; Peg3 prom inh-1: -9.1; KKLEB cytotox: -0.3; HIF-2a inh: 9.0

What do the screens show for `CCN(CC)CCC(c1ccc(N(C)C)cc1)c1c(OC)cc(OC)c2ccc(=O)oc12` (stereo unspecified)?
Shn3 inh set2: 15.1; LMP1 NFkB inh: -4.9; CF NFkB inh: -23.0; Peg3 prom inh-1: 13.2; KKLEB cytotox: -1.3; HIF-2a inh: -2.5

What do the screens show for `CCCC(O)(c1ccc(OC)cc1)C(CN1CCOCC1)c1ccc(Cl)cc1` (stereo unspecified)?
Shn3 inh set2: 13.3; LMP1 NFkB inh: 7.3; CF NFkB inh: -0.5; Peg3 prom inh-1: 42.4; KKLEB cytotox: 12.5; HIF-2a inh: 2.9

How did CCN(CC)S(=O)(=O)c1ccc(OC)c(NC(=O)CC2CCCC2)c1 do in these assays?
Shn3 inh set2: -8.6; LMP1 NFkB inh: 1.0; CF NFkB inh: 8.8; Peg3 prom inh-1: 14.0; KKLEB cytotox: -21.3; HIF-2a inh: -0.1

How did CCN(CC)CCOc1ccc(/C(=C(/Cl)c2ccccc2)c2ccccc2)cc1 do in these assays?
Shn3 inh set2: 8.8; LMP1 NFkB inh: -27.6; CF NFkB inh: 39.3; Peg3 prom inh-1: 102.2*!; KKLEB cytotox: 3.1; HIF-2a inh: -6.7; Peg3 prom inh-2: 95.9*

Results for COc1ccc(CCNC2=C(Cl)C(=O)N(CCc3ccc(OC)c(OC)c3)C2=O)cc1OC ?
Shn3 inh set2: 80.0; LMP1 NFkB inh: -2.4; CF NFkB inh: -1.6; Peg3 prom inh-1: 79.9*; KKLEB cytotox: -11.7; HIF-2a inh: 20.4

How did CCOc1ccc(NC(=O)c2cc(C3CC3)nc3c2cnn3C(C)C)cc1OC do in these assays?
Shn3 inh set2: 23.2; LMP1 NFkB inh: 3.4; CF NFkB inh: 6.0; Peg3 prom inh-1: 25.8; KKLEB cytotox: -8.2; HIF-2a inh: 11.8

What do the screens show for `COc1cc2c(cc1OC)CN(c1nc(-c3cccnc3)nc3ccccc13)CC2`?
Shn3 inh set2: -1.4; LMP1 NFkB inh: -1.3; CF NFkB inh: 5.5; Peg3 prom inh-1: 64.9*; KKLEB cytotox: 8.0; HIF-2a inh: -23.2; Peg3 prom inh-2: 71.0*

What do the screens show for `CN1CCC(NC(=O)c2cc(-c3cccc(Br)c3)nc3ccccc23)CC1`?
Shn3 inh set2: -32.7; LMP1 NFkB inh: -11.9; CF NFkB inh: -11.1; Peg3 prom inh-1: 105.3*; KKLEB cytotox: -3.8; HIF-2a inh: -19.1; Peg3 prom inh-2: 78.9*

Results for Cc1ccc2[nH]c(=S)cc(C)c2c1 ?
Shn3 inh set2: -13.0; LMP1 NFkB inh: 4.9; CF NFkB inh: 6.7; Peg3 prom inh-1: 17.5; KKLEB cytotox: -9.0; HIF-2a inh: 1.0

What do the screens show for `COc1ccc2nc(C)cc(N/N=C/c3ccccc3)c2c1`?
Shn3 inh set2: 19.3; LMP1 NFkB inh: -20.9; CF NFkB inh: -312.3; Peg3 prom inh-1: 106.9*; KKLEB cytotox: -4.8; HIF-2a inh: -10.6

What do the screens show for `O=C(NC1CC1)c1ccccc1`?
Shn3 inh set2: 0.1; LMP1 NFkB inh: 10.8; CF NFkB inh: -11.7; Peg3 prom inh-1: 2.2; KKLEB cytotox: 2.3; HIF-2a inh: 15.5

Results for CN(C)CCNc1ccc2nnn3c4ccc(O)cc4c(=O)c1c23 ?
Shn3 inh set2: -10.9; LMP1 NFkB inh: -4.1; CF NFkB inh: -30.2; Peg3 prom inh-1: 74.9*; KKLEB cytotox: -16.6; HIF-2a inh: 27.0; Peg3 prom inh-2: 55.8*

Results for Cc1cccc(OCC(=O)NCC(=O)N/N=C/c2cc(Br)cc(Br)c2O)c1 ?
Shn3 inh set2: 42.8; LMP1 NFkB inh: 23.6; CF NFkB inh: 8.6; Peg3 prom inh-1: 57.3*; KKLEB cytotox: -0.4; HIF-2a inh: 14.2; Peg3 prom inh-2: 63.3*

What do the screens show for `O=C(NCC(c1ccco1)N1CCCC1)c1cc2ccccc2s1` (stereo unspecified)?
Shn3 inh set2: -6.4; LMP1 NFkB inh: -9.4; CF NFkB inh: -12.2; Peg3 prom inh-1: 6.1; KKLEB cytotox: 10.6; HIF-2a inh: -26.4

What do the screens show for `Cn1c(CCNC(=O)c2cc(COc3ccc(F)c(F)c3)on2)nc2ccccc21`?
Shn3 inh set2: -22.0; LMP1 NFkB inh: -13.2; CF NFkB inh: 13.8; Peg3 prom inh-1: -76.4; KKLEB cytotox: -1.8; HIF-2a inh: -130.4

How did Cc1ccccc1C(=O)NC1CCN(Cc2ccccc2)CC1 do in these assays?
Shn3 inh set2: -4.4; LMP1 NFkB inh: 3.2; CF NFkB inh: 0.7; Peg3 prom inh-1: 14.6; KKLEB cytotox: 7.0; HIF-2a inh: 16.9

Results for CCOc1cc(/C=N/Nc2nc(-c3cccc(S(=O)(=O)N4CCCC4)c3)cs2)ccc1O ?
Shn3 inh set2: 40.0; LMP1 NFkB inh: 0.0; CF NFkB inh: -16.0; Peg3 prom inh-1: 51.6*; KKLEB cytotox: 23.3; HIF-2a inh: 8.9; Peg3 prom inh-2: 47.0*

What do the screens show for `COc1cc(CNC(C)(C)CO)cc(Br)c1OCc1ccc(Cl)cc1`?
Shn3 inh set2: 2.4; LMP1 NFkB inh: -9.6; CF NFkB inh: 12.6; Peg3 prom inh-1: 80.7*; KKLEB cytotox: -11.0; HIF-2a inh: -18.2; Peg3 prom inh-2: 91.1*

How did CC(=O)Nc1nc2c(s1)CCc1ccccc1-2 do in these assays?
Shn3 inh set2: 8.7; LMP1 NFkB inh: -3.6; CF NFkB inh: -47.9; Peg3 prom inh-1: -41.4; KKLEB cytotox: -14.1; HIF-2a inh: -44.6

How did Cc1ccc(C)c(NC(=O)C(Sc2nncn2C)c2ccccc2)c1 (stereo unspecified) do in these assays?
Shn3 inh set2: 9.5; LMP1 NFkB inh: -4.1; CF NFkB inh: 0.9; Peg3 prom inh-1: 3.9; KKLEB cytotox: 7.7; HIF-2a inh: 15.3
